# Only a selection was taken, and the strongest signals are over-represented in it overall.
# B1: Calsepa (Calystegia sepium), P93114 (protein)
# chain: MAVPMDTISGPWGNNGGNFWSFRPVNKINQIVISYGGGGNNPIALTFSSTKADGSKDTITVGGGGPDSITGTEMVNIGTDEYLTGISGTFGIYLDNNVLRSITFTTNLKAHGPYGQKVGTPFSSANVVGNEIVGFLGRSGYYVDAIGTYNRHK
# Assays:
# Test in all cases: glycan array binding signal (z-score within array); higher = stronger binding
# Settings in all cases: glycan notation: IUPAC condensed, linker removed
# [1] = target: Fuc(a1-2)Gal(b1-3)GlcNAc(b1-3)GalNAc
# Outline: (§1)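 Glycan array data were curated from 3228 arrays in the Consortium for Functional Glycomics database and kept only where the protein sequence was available. Glycan names were converted to IUPAC-condensed notation, and columns mapping to the same glycan were averaged. The binding signal is a within-array Z-score, averaged across arrays of the same protein sequence at different concentrations or buffers and across linkers. Negative Z-scores can be read as non-binding.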
# [2] = target: Fuc(a1-2)Gal(b1-4)[Fuc(a1-3)]GlcNAc(b1-2)[Fuc(a1-2)Gal(b1-4)[Fuc(a1-3)]GlcNAc(b1-4)]Man(a1-3)[Fuc(a1-2)Gal(b1-4)[Fuc(a1-3)]GlcNAc(b1-2)Man(a1-6)]Man(b1-4)GlcNAc(b1-4)GlcNAc
# Outline: as §1
# [3] = target: Fuc(a1-2)Gal6S(b1-3)GlcNAc6S
# Outline: as §1
# [4] = target: Fuc(a1-2)[Gal(a1-3)]Gal(b1-4)GlcNAc
# Outline: as §1
# [5] = target: Fuc(a1-3)[Gal(b1-4)]GlcNAc(b1-2)Man(a1-3)[Fuc(a1-3)[Gal(b1-4)]GlcNAc(b1-2)Man(a1-6)]Man(b1-4)GlcNAc(b1-4)GlcNAc
# Outline: as §1
# [6] = target: Fuc(a1-3)[Gal(b1-4)]GlcNAc(b1-4)Gal(b1-4)[Fuc(a1-3)]GlcNAc
# Outline: as §1
# [7] = target: Fuc(a1-3)[GalNAc3S(b1-4)]GlcNAc
# Outline: as §1
# [8] = target: Fuc(a1-4)GlcNAc
# Outline: as §1
# [9] = target: Gal(a1-3)Gal(b1-3)GlcNAc(b1-6)GalNAc
# Outline: as §1
# [10] = target: Gal(a1-4)Gal(b1-4)GlcNAc(b1-2)Man(a1-3)[Gal(a1-4)Gal(b1-4)GlcNAc(b1-2)Man(a1-6)]Man(b1-4)GlcNAc(b1-4)GlcNAc
# Outline: as §1
# [11] = target: Gal(b1-3)Gal(b1-4)GlcNAc(b1-2)Man(a1-3)[Gal(b1-3)Gal(b1-4)GlcNAc(b1-2)Man(a1-6)]Man(b1-4)GlcNAc(b1-4)GlcNAc
# Outline: as §1
# [12] = target: Gal(b1-3)GalNAc(b1-4)[Neu5Ac(a2-3)]Gal(b1-4)Glc
# Outline: as §1
# [13] = target: Gal(b1-3)GlcNAc(b1-2)Man(a1-3)[GlcNAc(b1-4)][Gal(b1-3)GlcNAc(b1-2)Man(a1-6)]Man(b1-4)GlcNAc(b1-4)GlcNAc
# Outline: as §1
# [14] = target: Gal(b1-3)[Fuc(a1-4)]GlcNAc
# Outline: as §1
# [15] = target: Gal(b1-3)[Fuc(a1-4)]GlcNAc(b1-3)Gal(b1-4)GlcNAc
# Outline: as §1
# [16] = target: Gal(b1-3)[Fuc(a1-4)]GlcNAc(b1-3)Gal(b1-4)[Fuc(a1-3)]GlcNAc
# Outline: as §1
# [17] = target: Gal(b1-3)[Neu5Ac(a2-6)]GlcNAc(b1-6)Gal(b1-4)Glc
# Outline: as §1
# [18] = target: Gal(b1-4)GlcNAc(b1-2)Man(a1-3)[Gal(b1-4)GlcNAc(b1-2)][GlcNAc(b1-4)]Man(b1-4)GlcNAc(b1-4)GlcNAc
# Outline: as §1
# [19] = target: Gal(b1-4)GlcNAc(b1-2)[Gal(b1-4)GlcNAc(b1-4)]Man(a1-3)[Gal(b1-4)GlcNAc(b1-2)Man(a1-6)]Man(b1-4)GlcNAc(b1-4)GlcNAc
# Outline: as §1
# [20] = target: Gal(b1-4)GlcNAc(b1-2)[Gal(b1-4)GlcNAc(b1-6)]Man(a1-6)[GlcNAc(b1-4)][Gal(b1-4)GlcNAc(b1-2)Man(a1-3)]Man(b1-4)GlcNAc(b1-4)GlcNAc
# Outline: as §1
# [21] = target: Gal(b1-4)GlcNAc(b1-6)Gal(b1-4)GlcNAc
# Outline: as §1
# [22] = target: Gal(b1-4)GlcNAc(b1-6)[Gal(b1-3)]GalNAc
# Outline: as §1
# [23] = target: Gal(b1-4)GlcNAc6P
# Outline: as §1
# [24] = target: Gal6S(b1-4)Glc6S
# Outline: as §1
# [25] = target: GlcA(b1-3)Gal
# Outline: as §1
# [26] = target: GlcNAc(b1-2)Man(a1-3)[GlcNAc(b1-4)][GlcNAc(b1-2)Man(a1-6)]Man(b1-4)GlcNAc(b1-4)GlcNAc
# Outline: as §1
# [27] = target: GlcNAc(b1-2)[GlcNAc(b1-6)]Man(a1-6)[GlcNAc(b1-2)Man(a1-3)][GlcNAc(b1-4)]Man(b1-4)GlcNAc(b1-4)GlcNAc
# Outline: as §1
# [28] = target: GlcNAc(b1-3)[GlcNAc(b1-4)][GlcNAc(b1-6)]GlcNAc
# Outline: as §1
# [29] = target: GlcNAc3Prop(b1-4)GlcNAc
# Outline: as §1
# [30] = target: Man(a1-2)Man(a1-3)Man
# Outline: as §1
# [31] = target: Man(a1-2)Man(a1-3)[Man(a1-2)Man(a1-6)]Man
# Outline: as §1
# [32] = target: Man(a1-2)Man(a1-3)[Man(a1-6)]Man(a1-6)[Man(a1-2)Man(a1-3)]Man(b1-4)GlcNAc(b1-4)GlcNAc
# Outline: as §1
# [33] = target: Neu5Ac(a2-3)Gal(b1-4)GlcNAc(b1-2)Man
# Outline: as §1
# [34] = target: Neu5Ac(a2-3)Gal(b1-4)GlcNAc(b1-3)[Neu5Ac(a2-3)Gal(b1-4)GlcNAc(b1-6)]GalNAc
# Outline: as §1
# [35] = target: Neu5Ac(a2-6)Gal(b1-4)GlcNAc(b1-2)Man(a1-3)Man(b1-4)GlcNAc(b1-4)GlcNAc
# Outline: as §1
# [36] = target: Neu5Ac(a2-6)Gal(b1-4)GlcNAc(b1-2)Man(a1-3)[GlcNAc(b1-2)Man(a1-6)]Man(b1-4)GlcNAc(b1-4)GlcNAc
# Outline: as §1
# [37] = target: Neu5Ac(a2-6)Gal(b1-4)GlcNAc(b1-2)Man(a1-3)[Man(a1-6)]Man(b1-4)GlcNAc(b1-4)GlcNAc
# Outline: as §1
# [38] = target: Neu5Ac(a2-6)Gal(b1-4)GlcNAc(b1-2)Man(a1-3)[Neu5Ac(a2-6)Gal(b1-4)GlcNAc(b1-2)Man(a1-6)]Man(b1-4)GlcNAc(b1-4)GlcNAc
# Outline: as §1
# [39] = target: Neu5Ac(a2-6)Gal(b1-4)GlcNAc(b1-2)Man(a1-3)[Neu5Ac(a2-6)Gal(b1-4)GlcNAc(b1-2)Man(a1-6)]Man(b1-4)GlcNAc(b1-4)[Fuc(a1-6)]GlcNAc
# Outline: as §1
# [40] = target: Neu5Ac(a2-6)Gal(b1-4)GlcNAc(b1-2)Man(a1-6)[Gal(b1-4)GlcNAc(b1-2)Man(a1-3)]Man(b1-4)GlcNAc(b1-4)GlcNAc
# Outline: as §1
# [41] = target: Neu5Ac(a2-6)Gal(b1-4)GlcNAc(b1-3)[Neu5Ac(a2-6)Gal(b1-4)GlcNAc(b1-6)]GalNAc
# Outline: as §1
# [42] = target: Neu5Gc(a2-6)Gal(b1-4)GlcNAc
# Outline: as §1
binder,measurement,setting,value
B1,glycan array binding signal (z-score),[1],-0.268
same,glycan array binding signal (z-score),[2],-0.257
same,glycan array binding signal (z-score),[3],-0.26
same,glycan array binding signal (z-score),[4],-0.249
same,glycan array binding signal (z-score),[5],-0.082
same,glycan array binding signal (z-score),[6],-0.253
same,glycan array binding signal (z-score),[7],-0.265
same,glycan array binding signal (z-score),[8],-0.244
same,glycan array binding signal (z-score),[9],-0.269
same,glycan array binding signal (z-score),[10],3.47
same,glycan array binding signal (z-score),[11],3.79
same,glycan array binding signal (z-score),[12],-0.253
same,glycan array binding signal (z-score),[13],4.21
same,glycan array binding signal (z-score),[14],-0.25
same,glycan array binding signal (z-score),[15],-0.252
same,glycan array binding signal (z-score),[16],-0.253
same,glycan array binding signal (z-score),[17],-0.248
same,glycan array binding signal (z-score),[18],5.25
same,glycan array binding signal (z-score),[19],-0.045
same,glycan array binding signal (z-score),[20],3.71
same,glycan array binding signal (z-score),[21],-0.251
same,glycan array binding signal (z-score),[22],-0.249
same,glycan array binding signal (z-score),[23],-0.27
same,glycan array binding signal (z-score),[24],-0.237
same,glycan array binding signal (z-score),[25],-0.244
same,glycan array binding signal (z-score),[26],5
same,glycan array binding signal (z-score),[27],5.82
same,glycan array binding signal (z-score),[28],-0.241
same,glycan array binding signal (z-score),[29],-0.246
same,glycan array binding signal (z-score),[30],-0.248
same,glycan array binding signal (z-score),[31],-0.251
same,glycan array binding signal (z-score),[32],-0.239
same,glycan array binding signal (z-score),[33],-0.255
same,glycan array binding signal (z-score),[34],-0.273
same,glycan array binding signal (z-score),[35],6.79
same,glycan array binding signal (z-score),[36],3.81
same,glycan array binding signal (z-score),[37],3.86
same,glycan array binding signal (z-score),[38],4.29
same,glycan array binding signal (z-score),[39],0.514
same,glycan array binding signal (z-score),[40],4.01
same,glycan array binding signal (z-score),[41],-0.274
same,glycan array binding signal (z-score),[42],-0.247

# From the supplement of paper PMC8728848
